Assay outcomes as filed in PubChem BioAssay.
A selection: hits, their analogues and other compounds. The true share with any hit is near 2.1%.
MLL AF4-AF9 inh: MLL-AF4/AF9 protein interaction inhibition; AlphaScreen, biotin-AF4 peptide binding to FLAG-AF9; actives 0.47% (n = 350,000); P42568; inhibition, % at 10 µM;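 active means every replicate reaching a set inhibition limit, whatever the replicate mean, cut at about 25% in these data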;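 further: 0% = plate neutral control median and 100% = total signal loss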
Env fusion inh: blocks HIV Env-driven cell-cell fusion. HeLa-JRFL Env/CEM21 cell fusion, luciferase. AID 651610. inhibition, % at 12.3 µM. actives 1.1% (n = 360,000);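 active means mean replicate inhibition score of at least 50 and every replicate individually at or above 50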;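 further: 0% = plate neutral controls and 100% = maraviroc near 300 nM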
GSIS activator: GLuc luminescence reporter in INS-1E cells, primary screen for activators of glucose-dependent secretion of insulin. actives 0.61% (n = 370,000). AID 743287. INS-1E GLuc reporter insulin secretion, 2-3 h. activation, % at 16.6 µM;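 active means lowest replicate activation of at least 40%, so every replicate reaches that level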;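 further: 0% = median of neutral control wells and 100% = median of IBMX positive control wells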
PGC1a acetyl inh: PGC1a acetylation modulation, inhibitor mode. actives 0.17% (n = 350,000). U2OS PGC1a acetylation, AlphaScreen anti-acetyl-lysine; with virally co-expressed GCN5 acetyltransferase. AID 651687. inhibition, % at 15.6 µM;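 active means every replicate shows inhibition of at least 40%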;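 further: 0% = neutral control wells and 100% = positive control wells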
NSD2 inh: blocks human histone methyltransferase NSD2. inhibition, % at 12.5 µM. O96028. actives 0.54% (n = 310,000). NSD2 peptide methylation, AlphaScreen, 120 min. AID 743445; in the data active means inhibition above about 50%
Target sequence (O96028 whole entry, looked up): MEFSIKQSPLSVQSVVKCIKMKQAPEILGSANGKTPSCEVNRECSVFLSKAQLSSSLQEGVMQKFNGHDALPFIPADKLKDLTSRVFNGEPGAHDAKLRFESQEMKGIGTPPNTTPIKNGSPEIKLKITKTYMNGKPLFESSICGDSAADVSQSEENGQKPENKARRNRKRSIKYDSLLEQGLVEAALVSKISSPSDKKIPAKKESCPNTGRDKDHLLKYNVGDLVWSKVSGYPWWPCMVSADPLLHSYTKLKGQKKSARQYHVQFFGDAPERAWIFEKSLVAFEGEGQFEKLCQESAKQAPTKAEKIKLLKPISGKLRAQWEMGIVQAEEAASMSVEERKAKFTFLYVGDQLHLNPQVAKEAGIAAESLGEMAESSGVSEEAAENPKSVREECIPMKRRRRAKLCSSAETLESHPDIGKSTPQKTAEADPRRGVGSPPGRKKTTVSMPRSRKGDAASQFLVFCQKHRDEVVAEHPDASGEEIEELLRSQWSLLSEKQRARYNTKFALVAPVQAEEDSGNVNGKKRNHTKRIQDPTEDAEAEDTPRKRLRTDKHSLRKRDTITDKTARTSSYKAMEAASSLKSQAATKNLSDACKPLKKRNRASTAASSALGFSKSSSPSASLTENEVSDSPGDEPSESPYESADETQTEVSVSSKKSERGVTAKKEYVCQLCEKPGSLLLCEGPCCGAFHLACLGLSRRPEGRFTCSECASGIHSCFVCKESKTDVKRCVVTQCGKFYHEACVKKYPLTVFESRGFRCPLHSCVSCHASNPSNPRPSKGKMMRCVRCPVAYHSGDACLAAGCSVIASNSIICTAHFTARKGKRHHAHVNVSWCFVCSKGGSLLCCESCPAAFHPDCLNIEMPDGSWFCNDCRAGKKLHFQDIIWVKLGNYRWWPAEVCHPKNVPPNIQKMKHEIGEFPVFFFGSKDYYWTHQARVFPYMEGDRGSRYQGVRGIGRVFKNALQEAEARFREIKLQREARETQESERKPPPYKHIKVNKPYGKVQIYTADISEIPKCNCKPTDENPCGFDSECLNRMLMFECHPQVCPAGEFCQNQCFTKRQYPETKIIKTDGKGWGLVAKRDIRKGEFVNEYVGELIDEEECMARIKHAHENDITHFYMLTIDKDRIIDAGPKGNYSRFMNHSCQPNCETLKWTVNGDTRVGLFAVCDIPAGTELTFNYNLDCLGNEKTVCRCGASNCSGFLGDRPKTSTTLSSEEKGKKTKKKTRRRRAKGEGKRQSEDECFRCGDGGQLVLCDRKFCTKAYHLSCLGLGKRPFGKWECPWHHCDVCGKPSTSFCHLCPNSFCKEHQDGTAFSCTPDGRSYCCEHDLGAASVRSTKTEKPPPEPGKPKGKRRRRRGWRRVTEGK
* = called active by the depositor; . = no result shown; [ ] = remark or other dose.

SMILES | MLL AF4-AF9 inh | Env fusion inh | GSIS activator | PGC1a acetyl inh | NSD2 inh
CSc1ccccc1NC(=O)c1ccccn1 | -2.0 | -9.2 | -1.4 | . | -5.8
CCN(c1ccccc1)S(=O)(=O)c1ccc(C(=O)N(C)CCc2ccc(OC)c(OC)c2)cc1 | -1.0 | 2.4 | 1.9 | . | .
CCc1c(C(=O)NC2CCCCC2)[nH]c(C)c1C(C)=O | . | -74.9 | . | 93.4* | 2.9
CC1(C)C2CCC1(C)C(OC(=O)C[n+]1ccccc1N)C2 (stereo not given) | -6.6 | 0.5 | 41.5* | -2.6 | 0.8
CCCNC(=O)N1[C@H](C#N)[C@H](c2ccc(-c3ccc(C(=O)N(C)C)cc3)cc2)[C@@H]1CO | 7.1 | 68.1*[16.7 µM] | -43.5 | -8.5 | .
COC(=O)c1nn(-c2ccccc2)c(=O)cc1Oc1ccc(Cl)cc1 | . | 121.7* | . | 3.8 | 3.0
O=C(OCc1nnc(-c2ccccc2)o1)c1cc([N+](=O)[O-])ccc1Cl | -13.0 | 19.0 | 3.6 | -6.4 | 1.2
CCCCN(C)C(=O)C(Cc1ccccc1)NS(=O)(=O)c1ccc2c(c1)CCC(=O)N2 (stereo not given) | -7.0 | 67.0* | 3.5 | -17.9 | .
CN(C)S(=O)(=O)c1ccc(C(=O)OCc2nnc(-c3ccccc3)o2)cc1 | -1.3 | 3.4 | -2.7 | 0.8 | 6.4
CCOC(=O)c1ccc(N=c2sc(C(=O)OC)cc(=O)n2-c2ccc(C(=O)OCC)cc2)cc1 | 6.4 | . | 3.5 | 1.7 | .
O=C(Nc1ccc(Cl)c(C(F)(F)F)c1)[C@@H]1CC=C[C@@H]2CCN(Cc3ccccc3)C(=O)[C@@H]21 | . | 64.1* | 5.6 | . | .
CCCN1[C@@H]2Cn3c(ccc(C4=CCCCC4)c3=O)[C@H]1[C@@H](C(=O)NCC)[C@@H]2CO | -2.3 | . | -1.9 | . | .
Cc1ccc(-n2c(SCC(=O)N3CCOCC3)nnc2-c2cccnc2)cc1C | . | . | . | -3.1 | .
COCCNc1nc(NCCCN(C)C)c2sccc2n1 | -0.7 | 6.2 | 66.1* | . | 2.8
COc1cccc(/C(O)=C2/C(=O)C(=O)N(Cc3ccco3)C2c2ccncc2)c1 (stereo not given) | . | . | -3.8 | -11.6 | 1.1
COc1ccc(/C=N/NC(=O)c2cccc(NC(=O)c3ccc(F)cc3)c2)c(C(=O)O)c1OC | 1.6 | -5.8 | -14.5 | -4.5 | -3.5
Cc1ccc(C2(CCNCc3ccc(N(C)C)cc3)CCOC(C(C)C)C2)cc1 (stereo not given) | 39.6* | 42.8 | . | -0.4 | 23.0
CCOc1ccc(C(=O)Nc2ccc(NC(=O)c3cccs3)cc2)cc1[N+](=O)[O-] | . | -164.0 | 103.6* | -10.0 | -0.6
COc1ccc(S(=O)(=O)Nc2ccc3c(c2)CC(=O)N([C@H](C)CO)C[C@H](C)[C@H](CN(C)S(=O)(=O)c2c(C)noc2C)O3)cc1 | 5.6 | 56.7*[16.7 µM] | -1.8 | 8.0 | .
O=C(O)C[C@H]1C[C@@H]2c3cc(NC(=O)NC4CCCCC4)ccc3O[C@@H]2[C@@H](CO)O1 | -1.5 | -7.6[16.7 µM] | -1.2 | 2.2 | .
Cc1ccc2[nH]c3c(N4CCc5ccccc5C4)ncnc3c2c1 | . | 81.3* | . | -2.1 | 1.3
CCOc1ccc(Nc2ncnc3ccc([N+](=O)[O-])cc23)cc1 | 0.6 | 37.9 | -1.4 | 49.6* | .
COc1ccc(F)cc1CSc1nnnn1-c1ccc(O)cc1 | 1.0 | 26.0 | -9.6 | . | -4.4
CCCNC(=O)N1CC2(CN(Cc3cccc(OC)c3)C2)c2c([nH]c3cc(OC)ccc23)[C@H]1CO | 36.2* | -10.4[16.7 µM] | 9.6 | . | .
CC(C(=O)NC(C)(C)C)n1c(C(c2ccccc2)c2ccccc2)nc2ccccc21 (stereo not given) | . | 87.0* | -49.7 | . | .
SMILES | MLL AF4-AF9 inh | Env fusion inh | GSIS activator | PGC1a acetyl inh | NSD2 inh
N#Cc1c(N)n(-c2ccc(N)cc2)c2nc3ccccc3nc12 | -1.4 | -4.7 | . | 7.9 | -3.1
O=C(NC1CCCCC1)C(c1ccccc1)n1c(=O)c(-c2ccco2)nc2ccccc21 (stereo not given) | 8.1 | 63.1* | -39.9 | . | .
CC(C)CC#Cc1ccc2c(c1)O[C@@H](CN(C)C(=O)C1CCCCC1)[C@H](C)CN([C@@H](C)CO)S2(=O)=O | 1.7 | 57.1*[16.7 µM] | 34.7 | 1.8 | .
Cn1c(N)c(C(=O)COC(=O)c2ccnc3ccccc23)c(=O)n(C)c1=O | -3.2 | 5.0 | 12.2 | . | .
CCCN(C)C[C@@H]1Oc2ncc(C#CC3CCCCC3)cc2C(=O)N([C@H](C)CO)C[C@H]1C | 4.7 | 6.1[16.7 µM] | 27.2 | -14.1 | .
Cc1onc(-c2ccc(Cl)cc2)c1-c1ccnc(SCC(=O)Nc2cc(Cl)cc(Cl)c2)n1 | -0.2 | 75.5* | . | . | -0.9
Nc1nc(N)c(N=Nc2ccc(S(N)(=O)=O)cc2)c(=O)[nH]1 | -11.1 | 7.0 | 8.3 | 16.5 | -0.7
C[C@H]1CCCCO[C@H](CN(C)Cc2ccc(C(F)(F)F)cc2)[C@@H](C)CN([C@@H](C)CO)C(=O)c2cc(NC(=O)NC3CCCCC3)ccc2O1 | -2.1 | 66.5*[16.7 µM] | -19.2 | 3.5 | .
COc1ccc(CC(=O)OCC(=O)N2CCc3ccccc32)cc1OC | 1.1 | . | 121.2* | -9.1 | -1.9
CCc1ccc2[nH]c3nc(SCc4nnc(-c5ccc(C)cc5)o4)nnc3c2c1 | . | -83.5 | . | 8.5 | 1.6
CC1(C)Cc2c(cnn2-c2ccccc2)C(NC(=O)CCCN2CCCCC2=O)C1 (stereo not given) | 0.7 | 5.5 | 4.7 | 4.9 | -3.7
O=c1c2ccccc2nnn1Cc1ccccc1 | 7.9 | -2.0 | 45.4* | -0.9 | -8.2
CCOC(=O)Cn1cc([N+](=O)[O-])c(OC)n1 | . | . | -4.1 | 2.1 | -0.6
Cc1onc(-c2ccccc2)c1C(=O)Nc1sc2c(c1C#N)CCC2 | . | 66.5* | -45.3 | -1.7 | 3.1
c1ccc(Cn2c(-c3ccco3)nc3nc4ccccc4nc32)cc1 | . | -219.8 | . | 0.3 | -3.1
COc1cc2c(O)c3c(c(-c4ccc5c(c4)OCO5)c2cc1OC)C(=O)OC3 | . | 63.2* | . | 0.0 | .
O=C(Nc1cnn(Cc2ccc(F)cc2)c1)c1noc2c1CCCC2 | -4.0 | -19.8 | -23.4 | 6.3 | 0.7
CCCNC(=O)C[C@H]1C[C@H]2c3cc(NC(=O)CN(C)C)ccc3O[C@H]2[C@@H](CO)O1 | . | 79.5*[16.7 µM] | 0.8 | -1.8 | .
C[C@@H]1CN([C@@H](C)CO)S(=O)(=O)c2ccc(-c3ccccc3)cc2O[C@@H]1CN(C)Cc1cccnc1 | . | -36.7[16.7 µM] | 2.8 | 2.2 | .
Cc1cccc(Nc2nc(-c3ccc(F)c(C)c3)cs2)n1 | -6.5 | -77.4 | -25.4 | 4.6 | -3.1
